About 2,600 (0.7%) of roughly 370,000 compounds were called active. Only a selection was taken, and actives are over-represented in it overall. A number with no mark means an inactive call.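 How the source made its calls: active means inhibition above a per-plate cutoff, mean inhibition of test wells between control levels plus 3 SD (cut at about 38% in these data); inactive means the rest.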
molecular target: COUP transcription factor 2 (Homo sapiens) (UniProt P24468); test: COUP-TFII reporter suppression in human cells – cell-based, luciferase reporter, HEK293T, luminescence, primary screen (AID 686940); conditions: HEK293T NGFI-A luciferase reporter, at 8.6 µM, hits give high values;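 further: cells cotransfected with COUP-TFII expression vector driving the NGFI-A reporter; 0% = median of COUP-TF2 test wells and 100% = reporter-only cells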
Sequence (P24468 whole entry, looked up): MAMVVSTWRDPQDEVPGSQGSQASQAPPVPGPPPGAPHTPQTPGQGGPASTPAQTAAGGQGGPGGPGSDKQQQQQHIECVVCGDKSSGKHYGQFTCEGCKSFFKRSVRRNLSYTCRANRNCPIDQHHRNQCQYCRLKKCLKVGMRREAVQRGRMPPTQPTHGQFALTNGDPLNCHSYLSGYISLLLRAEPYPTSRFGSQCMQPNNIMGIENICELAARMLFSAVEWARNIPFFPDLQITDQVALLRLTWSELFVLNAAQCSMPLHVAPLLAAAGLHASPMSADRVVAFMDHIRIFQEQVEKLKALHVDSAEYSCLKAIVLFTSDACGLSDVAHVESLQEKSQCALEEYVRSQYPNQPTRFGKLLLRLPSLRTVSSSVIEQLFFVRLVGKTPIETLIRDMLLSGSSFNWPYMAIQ

| Compound | inhibition |
| --- | --- |
| Fc1ccc(COc2cccc(-c3n[nH]c(=S)o3)c2)cc1 | -3.8% |
| O=C(CCc1ccccc1)NCCc1cccs1 | -20.7% |
| COc1ccc(CN2CCOC2=O)cc1OC | 12.6% |
| O=C(Nc1ccc(Cl)c(Cl)c1)N1CC=C(c2ccccc2)CC1 | -16.9% |
| O=C(Nc1ccc(Br)cn1)C1CCN(S(=O)(=O)c2cccs2)CC1 | 48.1% (active) |
| O=C(c1c[nH]c2ccccc12)N1CCC(Oc2cccnc2)CC1 | -3.41% |
| CN[C@H]1C[C@H]2c3cc(N4CCOCC4)ccc3CCN2C[C@H]1[C@H](C)O | -0.62% |
| Cc1cc(C(=O)COc2ccccc2Cl)c(C)n1C1CC1 | -24.6% |
| COc1cccc(CNC(=O)CNS(=O)(=O)c2ccc3nc(C)sc3c2)c1OC | 14.5% |
| COc1ccc(-n2c(SCC(=O)Nc3ccc(C)c(Cl)c3)nc3ccccc3c2=O)cc1 | 2.13% |
| C#CCN([C@H](C(=O)OC)C(C)CC)S(=O)(=O)c1ccccc1Br (some centres not stated) | -21.6% |
| CC1(C)CC2CC(C)(CN2c2ncnc3ccc(Br)cc23)C1 (configuration not stated) | 16.5% |
| O=C(NCCCc1ccccc1)[C@H](Cc1ccccc1)NC1(C(=O)NCCc2c[nH]c3ccccc23)CCC1 | 7.14% |
| Cc1ccc(-n2c(SCC(=O)Nc3ccc(S(=O)(=O)Nc4nccs4)cc3)nnc2-c2ccccn2)cc1 | -5.91% |
| COc1ccc(CCNC(=O)CSc2nc3c([nH]2)c(=O)n(C)c(=O)n3C)cc1 | -4.66% |
| Cc1ccc(-c2nc(C3CCCN(S(=O)(=O)c4ccc(Br)s4)C3)no2)cc1 (configuration not stated) | 2.13% |
| CCc1ccc(-c2nc(SCC(=O)NC3CCCC3)n[nH]2)cc1 | 53.3% (active) |
| CCOC(=O)N1CCN(C(=O)C[C@@H]2C(=O)N(CCc3ccc(Cl)cc3)C3=CCCC[C@]32C(=O)OCC)CC1 | 45.6% (active) |
| Cn1c(Cc2cccc3ccccc23)nnc1SCC(=O)N1CCN(c2cccc(Cl)c2)CC1 | 42.6% (active) |

| Compound | inhibition |
| --- | --- |
| CN(C(N)=NC(=O)/C=C/c1ccccc1)C(C#Cc1ccccc1)Cc1ccccc1 (configuration not stated) | 4.75% |
| CCCCn1c(SCC(=O)N2CCCC2=O)nc2cc(S(N)(=O)=O)ccc21 | -5.45% |
| CN(O)C(=S)c1ccccc1 | 43.2% (active) |
| Cc1ccc(CNC(=O)Nc2nnc([C@H]3C[C@H](O)[C@@H](CO)O3)s2)cc1 | 46.9% (active) |
| FC(F)(F)c1cccc(Cn2ccc3ccc(-c4ccc5ccn(Cc6ccccc6)c5c4)cc32)c1 | 6.43% |
| CCOc1ccc(N(CC(=O)Nc2c(C)n(C)n(-c3ccccc3)c2=O)S(=O)(=O)c2ccc(Cl)s2)cc1 | -10% |
| COC(=O)C1CN(CC(C)C)CCS(=O)(=O)N1Cc1ccc(F)cc1 (configuration not stated) | 6.54% |
| Fc1ccc2[nH]c3c(N4CCSCC4)ncnc3c2c1 | 45.2% (active) |
| COc1cccc(CSc2nnc(-c3cccnc3)n2Cc2ccccc2)c1 | 14.1% |
| O=C(CN1CCC(NC(=O)NCc2ccccc2)CC1)Nc1ccc2c(c1)OCCO2 | -8.81% |
| Cc1ccc(C(=O)C2CCN(CC(=O)NCCC(C)C)CC2)cc1 | 6.65% |
| O=C(NCCc1c[nH]c2ccccc12)OCc1cn(-c2c(F)cccc2F)nn1 | -1.45% |
| COc1ccc(C2CC=C(C(=O)O)C(c3ccccc3F)N2S(=O)(=O)c2ccc(C)cc2)cc1OC (configuration not stated) | 13% |
| Cc1nc(CNc2ncnc3ccc(-c4ccc5c(c4)OCO5)cc23)cs1 | 10.5% |
| COc1ccc(NC(=S)NCc2cccs2)c(OC)c1 | 6.7% |
| CCOC(=O)c1cc(C(=O)Nc2ccc(S(=O)(=O)Nc3ccc(OC)cc3)cc2)nn1C | 8.95% |
| CCC(NC(=O)C1C2C=CC3(CN(Cc4ccccc4)C(=O)C13)O2)c1ccccc1 (configuration not stated) | 8.47% |
| COC(=O)c1cc(S(=O)(=O)N2CCN(c3ccccc3C)CC2)cn1C | 10.7% |
| Cc1cc2nnc(SCC(=O)N3CCN(c4ccccc4)CC3)n2c(N)n1 | 8.19% |

| Compound | inhibition |
| --- | --- |
| COC(=O)[C@]12C[C@H](CC(=O)NCc3ccccc3)C(=O)N(CCC3=CCCCC3)C1=C[C@H](C(C)C)O[C@@H]2C1CC1 | 2.64% |
| COC(=O)[C@]12C[C@H](CC(=O)N3CCOCC3)C(=O)N(Cc3ccc(Cl)cc3Cl)C1=C[C@H](C(C)C)O[C@@H]2C1CC1 | 1.35% |
| COC(=O)[C@]12C[C@H](CC(=O)NCc3ccccc3)C(=O)N(Cc3ccccc3)C1=C[C@H](COCc1ccccc1)O[C@@H]2C | 7.28% |
| CC(C)CSc1nnc(-c2cccnc2)n1Cc1ccccc1 | 9.79% |
| O=C(CSc1nnc(COc2ccccc2)n1-c1ccc(Cl)cc1)Nc1ccc2c(c1)OCO2 | 7.15% |
| CN(Cc1cccnc1)C(=O)c1cc(COc2ccc3ncccc3c2)on1 | 64.7% (active) |
| CCOc1ccc(-n2c(SCC(=O)Nc3cc(C)c(NC(=O)c4ccccc4)cc3OC)nnc2-c2cccs2)cc1 | 27.9% |
| CCCCn1c(SCc2ncc(-c3ccccc3)o2)nc2cc(S(N)(=O)=O)ccc21 | 47% (active) |
| CC(=O)c1c(C)oc2ccc(NS(=O)(=O)c3ccccc3)cc12 | 21.9% |
| CCN(CC)C(=O)CC[C@H]1CC[C@]2(CCCN(Cc3ccc(Cl)cc3)C2)O1 | -15.6% |
| C=CCn1c(C)cc(C2=NNC(=NCC)SC2)c1C | 94.5% (active) |
| CCn1ccnc1CN(C)C(=O)c1cc(COc2ccc(Cl)cc2OC)on1 | -30.8% |
| CN1CCN(Cc2nc3cc(NC(=O)COc4ccc([N+](=O)[O-])cc4)ccc3n2C)CC1 | 10.4% |
| Cc1ccc(-c2nc(CSCC(=O)NC3CCN(Cc4ccccc4)CC3)c(C)o2)cc1 | 44.1% (active) |
| Cc1nc(-c2ccc(Cl)cc2)sc1C1(C)CC(c2ccccc2F)=NO1 (configuration not stated) | -23.8% |
| C[C@H]1[C@H](NC(=O)c2cccc(N(C)C)c2)CC[C@@]23CCCN2C(=O)CCC[C@@H]13 | 4.37% |
| CCOC(=O)CNc1nc(Cl)nc(Nc2ccc(OC)cc2OC)n1 | 9.09% |
| CCOC(=O)[C@@]12CCC3=C1N(CCC3)C(=O)[C@H](CC(=O)N1CCN(C(=O)c3ccco3)CC1)C2 | 0.9% |
| COC(=O)C[C@@H]1CC[C@@H]2[C@H](COc3ccc(NC(=O)c4cccc(F)c4)cc3C(=O)N2C)O1 | -0.62% |

From PubChem BioAssay AID686940 (The Scripps Research Institute Molecular Screening Center, 2013)
